{
  "source": "PubChem BioAssay (NCI)",
  "note": "The panel holds about 83,000 compounds, 20% with a hit somewhere; the sample as a whole holds those more often.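 Step 1: grow cells in 96-well plates. Step 2: add test compound at a single concentration. Step 3: incubate 48 h. Step 4: record percent growth.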 Unmarked numbers belong to inactive results. Calls of active or inactive are those of the source. How the source made its calls: active means growth percent below 10; inactive means the rest.",
  "data": [
    {"test_system": "NCI-H322M lung", "experiment": "NCI-60 one-dose screen, 48 h (100 = growth as untreated, 0 = no growth, -100 = all killed)", "settings": "10 µM unless noted", "values": [
      {"smiles": "N/C(=N\\c1nc2ccccc2s1)NC(=O)Nc1ccc(Cl)cc1Cl", "growth": "-51.3% (active)"},
      {"smiles": "CCCCSc1nc(Nc2ccc(S(N)(=O)=O)cc2)c(C#N)c(-c2cc(OC)c(OC)c(OC)c2)n1", "growth": "75.1%"},
      {"smiles": "O=C(COc1ccc2c(c1)CCCC(=O)N2)NCc1ccccc1", "growth": "112%"},
      {"smiles": "CC1(C)CC[C@]2(C(=O)O)CC[C@]3(C)C(=CCC4[C@@]5(C)C[C@@H](O)[C@@H]6OC(c7cccc(Br)c7)OC[C@@]6(C)C5CC[C@]43C)C2C1", "note": "(stereo partly drawn)", "growth": "38.7%"},
      {"smiles": "C#CCOc1ccc(/C=N/Nc2nc(-c3cc4cc(OC)ccc4oc3=O)cs2)cc1OC", "growth": "72.2%"},
      {"smiles": "N#Cc1c(NCc2ccccc2)n[nH]c1Nc1ccccc1", "growth": "65.1%"},
      {"smiles": "Cn1cc(-c2cc3nc(-c4c[nH]c5ccc(Cl)cc45)cc(N)n3n2)c2ccccc21", "growth": "-82% (active)"},
      {"smiles": "C#C[C@]1(O)CC[C@H]2[C@@H]3CC=C4c5sc(-c6ccc([N+](=O)[O-])cc6)nc5CC[C@]4(C)[C@H]3CC[C@@]21C", "growth": "25.5%"},
      {"smiles": "O=C(CSc1nc2ccccc2c(=O)[nH]1)NCCN1CCCCC1", "growth": "94.8%"},
      {"smiles": "C#CCOc1cc(N(CC)CC)ccc1C(C(=O)NC(C)(C)C)N(C(=O)C1CCc2cc(F)ccc2O1)c1ccc(F)c(Cl)c1", "note": "(stereo not drawn)", "growth": "89.5%"},
      {"smiles": "O=c1oc2ccccc2cc1-c1csc(N2N=C(c3ccccc3)CC2c2ccc(N3CCOCC3)cc2)n1", "note": "(stereo not drawn)", "growth": "120%"},
      {"smiles": "Cn1cc(-c2cc(N)n3nc(-c4cn(C)c5ncccc45)cc3n2)c2cccnc21", "growth": "104%"},
      {"smiles": "COc1ccc(-c2ccnc(SCc3cc4cc(OC)ccc4[nH]c3=O)n2)cc1", "growth": "48.1%"},
      {"smiles": "CCOc1ccc(-c2c(C#N)c(-c3ccc(Cl)cc3)nc3n[nH]c(-c4ccc(Cl)cc4)c23)cc1OC", "growth": "77.1%"},
      {"smiles": "CN(C)c1ccnc(NCCCSC(c2ccccc2)(c2ccccc2)c2ccccc2)c1", "growth": "61.5%"},
      {"smiles": "O=C(Cn1c(/C=C/c2ccccc2)nc2ccccc2c1=O)Nc1ccccc1", "growth": "87.5%"},
      {"smiles": "O=C(O)c1cccc(-c2ccc(/C=N/NC(=O)c3[nH]c4ccc(Br)cc4c3-c3ccccc3)s2)c1", "growth": "58.8%"},
      {"smiles": "C#CCOc1ccc(/C=N/Nc2nc(-c3ccc(F)cc3)cs2)cc1OC", "growth": "83.1%"},
      {"smiles": "Cc1cc2c(cc1Cl)C(=O)/C(=C/c1ccc(F)cc1)O2", "growth": "99.6%"},
      {"smiles": "Cn1cc(-c2cc3nc(-c4cn(C)c5ncccc45)cc(N)n3n2)c2cc(Cl)ccc21", "growth": "-19.8% (active)"},
      {"smiles": "COc1ccc2[nH]cc(-c3cc(N)n4nc(-c5cn(C)c6ccccc56)cc4n3)c2c1", "growth": "-97.2% (active)"},
      {"smiles": "COc1ccc(Cc2nn(CC(=O)N/N=C/c3ccc(F)cc3)c(=O)c3c(C)noc23)cc1", "growth": "37.1%"},
      {"smiles": "Cc1cccc(NC(=O)CN2CCN(c3ncnc4c3cnn4-c3ccccc3)CC2)c1", "growth": "91.3%"},
      {"smiles": "Cn1cc(-c2nc(N)nnc2-c2c[nH]c3ccc(F)cc23)c2cc(Br)cnc21", "growth": "34.8%"},
      {"smiles": "COc1ccc2[nH]cc(-c3nnc(N)nc3-c3cn(C)c4ncc(Br)cc34)c2c1", "growth": "77.9%"},
      {"smiles": "CC1(C)CC[C@]2(C(=O)O)CC[C@]3(C)C(=CCC4[C@@]5(C)C[C@@H](O)[C@@H]6OC(c7ccco7)OC[C@@]6(C)C5CC[C@]43C)C2C1", "note": "(stereo partly drawn)", "growth": "30.1%"},
      {"smiles": "COc1cc2c(c(OC)c1OC)C(=O)CC(c1cccc(NC(=O)c3cc(NC(=O)[C@H](C)N)ccc3Cl)c1)O2", "note": "(stereo partly drawn)", "growth": "81.2%"},
      {"smiles": "Cc1ccc(C(=O)C(c2c[nH]c3ccccc23)c2c[nH]c3ccccc23)cc1", "growth": "81.8%"}
    ]}
  ]
}
